# Measured values: PubChem BioAssay AID1030 (National Center for Advancing Translational Sciences (NCATS), 2008)
# Screen size: about 220,000 compounds; about 16,000 (7.3%) were called active. Roughly 25% stayed inconclusive and do not appear here. The full list was thinned out, with actives kept by preference. Unmarked numbers belong to inactive results. Calls follow the shape of the dose curve; as a rule, active = well fitted inhibition curve with a large enough effect (not every such curve was filed as active); inconclusive = small, poorly fitted or top-dose-only effect, or another doubt; inactive = no such curve, though single readings can be large or run the other way.
# Target: Aldehyde dehydrogenase 1A1 (Homo sapiens) (UniProt P00352)
# Assay: qHTS Assay for Inhibitors of Aldehyde Dehydrogenase 1 (ALDH1A1);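 as to activity, negative = inhibition: plate controls were no enzyme wells and a reference inhibitor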
# Details: Purified ALDH1A1, NADH fluorescence, propionaldehyde substrate; series mostly up to 75.3 µM; activity, negative = inhibition: at the top concentration
# Potency is read from the fitted curve at half-maximal effect.
# Sequence of Aldehyde dehydrogenase 1A1 (Homo sapiens) (P00352 whole entry, looked up): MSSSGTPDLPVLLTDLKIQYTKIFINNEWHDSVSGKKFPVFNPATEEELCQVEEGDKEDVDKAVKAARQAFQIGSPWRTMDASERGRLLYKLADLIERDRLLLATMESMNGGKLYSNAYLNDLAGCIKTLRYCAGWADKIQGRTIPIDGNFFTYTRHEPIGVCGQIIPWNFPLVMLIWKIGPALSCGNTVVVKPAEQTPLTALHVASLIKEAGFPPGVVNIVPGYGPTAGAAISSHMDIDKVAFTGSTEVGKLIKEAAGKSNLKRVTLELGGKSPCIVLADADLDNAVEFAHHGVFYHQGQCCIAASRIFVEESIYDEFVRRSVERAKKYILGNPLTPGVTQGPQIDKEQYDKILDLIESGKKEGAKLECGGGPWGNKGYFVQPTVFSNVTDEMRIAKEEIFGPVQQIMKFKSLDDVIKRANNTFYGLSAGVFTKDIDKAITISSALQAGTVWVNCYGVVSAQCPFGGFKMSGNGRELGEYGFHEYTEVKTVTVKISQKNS
Compound,"activity, negative = inhibition [%]",Potency
O=S(=O)(NCC1CCCO1)c1ccc2ccccc2c1 (stereo unspecified),-7,–
COCCN(C(=O)CCC(=O)Nc1nccs1)C(C(=O)NC(C)(C)C)c1ccc(Cl)cc1 (stereo unspecified),1.03,–
COc1cccc(C(=O)Nc2c3c(nn2-c2cccc(C)c2C)CS(=O)(=O)C3)c1OC,-5.86,–
CCOCCCn1c(NN)nc2ccccc2c1=O,0.593,–
Cc1ccc(S(=O)(=O)N2CCC(C(=O)OCC(=O)N3CC(=O)Nc4ccccc43)CC2)cc1,–,12.6 µM (active)
COc1ccc(/C=C/CN2CCN(Cc3ccc(C)cc3)C(CCO)C2)cc1 (stereo unspecified),-1.88,–
O=C(CSc1ccc(-c2cccs2)nn1)Nc1ccccc1F,-4.56,–
CCOc1ccc(N(CC(=O)OC)S(=O)(=O)c2c(C)noc2C)cc1,2.28,–
O=C(Nc1ccc2c(c1)CCC2)c1ccc(Br)s1,-8.83,–
C=CCc1cccc2cc(C(=O)Nc3ccc(NC(C)=O)cc3)c(=O)oc12,1.3,–
CCCCCCCCCCCCCCCCO,13.4,–
COC(=O)c1cccnc1NC(=S)NC(C)C,1.85,–
Fc1cccc(CSc2nnc3ccc(-c4ccncc4)nn23)c1,4.55,–
CC(C)CC[n+]1ccn(C2=C([O-])c3ccccc3C(=O)/C2=N\S(=O)(=O)c2ccccc2)c1,–,8.91 µM (active)
O=C(N/N=C/c1ccc(Cl)cc1)c1nc2ccc([N+](=O)[O-])cc2c(=O)[nH]1,-8.44,–
CCCc1[nH]nc2c1C(c1c(C)nn(-c3ccccc3)c1Cl)C(C#N)=C(N)O2 (stereo unspecified),-7.97,–
COCCn1c(CN(Cc2ccccc2)Cc2ccccc2)nc2c1c(=O)n(C)c(=O)n2C,-31.3,–
COCOc1cc(OC)ccc1C(=O)/C=C/c1ccc([N+](=O)[O-])cc1,-8.84,–
c1ccc2cc(OCCN3CCCC3)ccc2c1,0.624,–
CC(C)(C)C(=O)NCCCNc1ccc([N+](=O)[O-])cc1,-7.51,–
CC(C)(C)NC(=O)c1cc(NC(=O)c2ccco2)cc(NC(=O)c2ccco2)c1,13.8,–
COc1ccc(C(=O)Nc2c(N)nc(SCC(=O)N3CCC(C)CC3)[nH]c2=O)cc1OC,-5.04,–
O=C(O)c1ccc(NS(=O)(=O)c2ccc3c(c2)C(=O)c2cc(S(=O)(=O)Nc4ccc(C(=O)O)cc4)ccc2-3)cc1,-1.43,–
Cc1noc(C)c1S(=O)(=O)Nc1cc(C(F)(F)F)ccc1N1CCOCC1,8.81,–

Compound,"activity, negative = inhibition [%]",Potency
O=C1/C(=C\c2ccsc2)NC(=S)N1c1ccccc1,–,28.2 µM (active)
COc1cccc(/C=C/C(=O)Nc2ccc3c(c2)OCCO3)c1,-1.38,–
O=C(NCCCNc1ccc([N+](=O)[O-])cc1Cl)c1ccccc1F,–,15.8 µM (active)
COc1ccc(NC(=S)Nc2ccc(S(N)(=O)=O)cc2)c(C)c1,-13.6,–
CCOc1cccc(/C=N/N2C(=O)CSC2=S)c1O,–,7.08 µM (active)
O=c1[nH][nH]c(=O)c2cc(N3CCCC3)ccc12,-1.14,–
CCN(CC)S(=O)(=O)c1cccc(-c2n[nH]c(=S)n2/N=C/c2ccc(C(=O)OC)cc2)c1,–,22.4 µM (active)
O=C(CSc1ncn[nH]1)NCc1ccc2c(c1)OCO2,5.55,–
COc1ccc(C(=O)CSc2nnc(-c3ccco3)o2)cc1,-14.6,–
CC(C)C[C@H](NC(=O)[C@H](O)[C@H](N)Cc1ccccc1)C(=O)O,7.09,–
O=C(c1ccc(-n2cnnn2)cc1)N1CCN(C(c2ccccc2)c2ccccc2)CC1,-14.3,–
Cn1c(CC(=O)Nc2ccccc2)nnc1SCC(=O)c1ccccc1,–,7.08 µM (active)
Cc1cc(N2CCOCC2)nc2ccc(NC(=S)N3CCN(Cc4ccccc4)CC3)cc12,-0.991,–
Cc1nnc(SCC(=O)N2CCc3ccccc3C2)s1,-3.58,–
COc1ccccc1-c1noc(CSc2nc(C)cc(=O)[nH]2)n1,3.99,–
CCOC(=O)C1(S(=O)(=O)c2ccccc2)CCN(Cc2ccccc2)CC1,-3.31,–
S=C(Nc1cccc(Br)c1)N1CCn2cccc2C1c1cccnc1 (stereo unspecified),-6.93,–
COc1ccc(S(=O)(=O)N/N=C\c2ccc(OC)c(COc3ccc(C)cc3[N+](=O)[O-])c2)cc1,–,14.1 µM (active)
CSc1ccccc1NC(=O)Cc1ccc(Br)cc1,5.36,–
CCOc1ccc(CN2CCN(Cc3ccon3)CC2CCO)cc1 (stereo unspecified),-7.29,–
COc1ccc(CCN2C(=O)C3CC=C(C)CC3C2=O)cc1OC (stereo unspecified),–,17.8 µM (active)
CC1CCCCC1NC(=O)COC(=O)Cc1ccc(Br)cc1 (stereo unspecified),-8.2,–
COc1ccc(C)cc1-n1nnnc1SCc1nc2ccccc2c(=O)[nH]1,–,39.8 µM (active)
O=C(c1ccco1)N1CCC2(CC1)CCN(c1ncccn1)CC2,–,25.1 µM (active)

Compound,"activity, negative = inhibition [%]",Potency
CN(C)C(=O)c1nc2ccc(Cl)cn2c1CN1CCN(c2ncccn2)CC1,-5.43,–
O=C(COC(=O)c1cc(S(=O)(=O)N2CCCCC2)ccc1Cl)NCc1ccco1,0.76,–
CN1CCC(OC(=O)COc2ccc(Cl)cc2Cl)CC1,4.24,–
O=C(O)CCN(Cc1ccccc1)S(=O)(=O)c1c(Cl)cccc1Cl,-4.7,–
O=C(CSc1ccccc1)Nc1ccc(C(=O)Nc2cccc(O)c2)cc1,-9.58,–
CC(Cc1cccs1)NC(=O)c1cccc(Cl)c1 (stereo unspecified),5.57,–
Cc1ccc(-n2c(N)c(C(=O)N3CCOCC3)sc2=S)c(C)c1,–,10 µM (active)
COc1ccccc1NC(=O)CSc1nnc(Cc2cccn2C)n1-c1ccc(F)cc1,–,17.8 µM (active)
CNC(=S)N1CCN(c2ccccn2)CC1,3.36,–
O=C1c2ccccc2C(Nc2ccc3c(c2)OCCO3)N1Cc1ccco1 (stereo unspecified),–,7.08 µM (active)
Cc1ccc(C(=O)CNc2ccc(F)cc2)cc1,–,11.2 µM (active)
Cc1ccccc1CN(c1ccc(C(=O)NCC2CCCO2)cc1)S(C)(=O)=O (stereo unspecified),10.6,–
CCc1ccnc(NS(=O)(=O)c2ccc3c(c2)OCCO3)c1,-10.2,–
Cc1ccc(Cc2cnc(NC(=O)/C(C#N)=C/c3ccc(-c4cccc([N+](=O)[O-])c4)o3)s2)cc1,0.468,–
CCOC(=O)C1(CCOC)CCN(Cc2ccc(C(=O)OC)cc2)CC1,-5.45,–
COc1ccc(/C=N/NC(=O)Cn2cc(C(F)(F)F)ccc2=O)cc1,9.76,–
COc1ccc(-n2c(SCC(=O)OC(C)C)nnc2-c2ccccn2)cc1,2.12,–
O=C(NCCSc1ccccc1)c1ccco1,-13,–
Cn1c(=O)c2c(nc(N3CCCCCC3)n2CC(=O)c2ccc(Br)cc2)n(C)c1=O,-2.72,–
COc1ccc(N2C(=O)C(O)C2c2ccc(C)cc2)cc1 (stereo unspecified),-1.47,–
O=C(NCC1CCN(Cc2ccccc2Cl)CC1)Nc1cccc(Cl)c1,3.46,–
CC(=O)c1ccc(-c2nnc(CCC(=O)N(C)Cc3cnc4ccccn34)o2)s1,-2.91,–
CC1CN(C(=S)SCC(=O)c2ccccc2)CC(C)O1 (stereo unspecified),0.843,–
C/C(CC(=O)Nc1ccc(C)cc1C)=N\NC(=O)C(C)C,5.05,–

Compound,"activity, negative = inhibition [%]",Potency
O=C(O)c1cccc(S(=O)(=O)Nc2ccc(O)cc2Sc2nc3ccccc3s2)c1,–,22.4 µM (active)
CCOC(=O)c1sc(=S)n2c1[nH]c(=O)c1ccc(C(=O)OC)cc12,–,8.91 µM (active)
COc1cc(OC)nc(NC(=O)CCl)n1,3.91,–
CC(C)C(c1nnnn1Cc1ccccc1)N1CCC(C(N)=O)CC1 (stereo unspecified),7.52,–
CN(C)S(=O)(=O)c1cc(NC(=O)CN2C(=O)NC3(CCCc4ccccc43)C2=O)ccc1Cl (stereo unspecified),–,12.6 µM (active)
OC(CN=c1sc2ccccc2n1CC(O)COc1ccccc1)COc1ccccc1 (stereo unspecified),–,2.82 µM (active)
COc1ccc(OC)c(C(=O)c2coc3ccc(OC)cc23)c1,–,14.1 µM (active)
COc1ccccc1N1CCN(/N=C\C(Br)=C\c2ccccc2)CC1,–,5.62 µM (active)
CCN(c1ccccc1)S(=O)(=O)c1ccc2[nH]c(=O)[nH]c2c1,-0.299,–
COCc1c(N)c(C)nc(Cl)c1C#N,-6.47,–
O=C(C(=O)N1CCc2ccccc2C1)c1c[nH]c2ccccc12,-2.78,–
Nc1nc2c(ncn2[C@@H]2O[C@H](COP(=O)(O)OP(=O)(O)OP(=O)(O)O)[C@@H](O)C2O)c(=O)[nH]1 (stereo partly specified),4.41,–
CC(=O)OC(COc1ccc(F)cc1)Cn1cnc2ccccc21 (stereo unspecified),5.28,–
CC1CCCC(C)N1/N=C/c1ccccc1OC(F)F (stereo unspecified),-0.166,–
COc1ccc(-n2c(C)nc3c(cnn3-c3ccccc3)c2=O)cc1,-5.74,–
O=C(CSc1ccccc1F)NC1CCS(=O)(=O)C1 (stereo unspecified),3.62,–
S=C(NNC(=S)NC1CC2CCC1C2)NC1CC2C=CC1C2 (stereo unspecified),–,20 µM (active)
CN(C)S(=O)(=O)c1ccc2oc(SCC(=O)Nc3ccccc3F)nc2c1,10.5,–
O=C1Nc2ccc(Br)cc2/C1=N/N=C/C1=C(N2CCOCC2)C(=C\c2ccccc2)/CC1,–,8.91 µM (active)
COC(=O)c1ccccc1NC(=S)NC(=O)c1ccccc1F,-1.81,–
Cc1ccc(CNC(=O)CC2Sc3ccccc3NC2=O)cc1 (stereo unspecified),13.1,–
Cc1ccc(CNC(=O)c2cccnc2Cl)cc1,11.7,–
Cc1ccccc1OCCOc1ccc([N+](=O)[O-])cc1/C=N/n1cnnc1,1.94,–
CCOCCCNCc1ccc(OCc2ccc(F)cc2)c(OC)c1,0.342,–

Compound,"activity, negative = inhibition [%]",Potency
Cc1c(NC(=O)CCC2CCCCC2)cc(C(=O)N2CCOCC2)cc1[N+](=O)[O-],3.98,–
COc1cccc(NC(=O)c2nn(-c3ccc(OC)cc3OC)c(=O)c3ccccc23)c1,2.87,–
COc1ccc(/C=N/NC(=O)C(C)N(c2ccc(OC)cc2)S(C)(=O)=O)cc1 (stereo unspecified),0.102,–
CC(C)CCN1CCN(Cc2ccc(C(F)(F)F)cc2)CC1CCO (stereo unspecified),0.124,–
CCOc1ccc(N(CC(=O)NCc2ccc(OC)cc2)S(=O)(=O)c2c(C)noc2C)cc1,-6.14,–
CC(Oc1ccc(Cl)cc1Cl)C(=O)/C=C/N(C)C (stereo unspecified),-4.77,–
CSc1nnc(SCc2nc3sc(C(=O)O)c(C)c3c(=O)[nH]2)s1,–,7.08 µM (active)
OC(CNCc1ccc(Cl)c(Cl)c1)c1ccccc1 (stereo unspecified),3.1,–
N#CCc1ccc(OC(=O)c2cccnc2)cc1,14,–
CCCCN(C(=O)COc1ccc(NC(C)=O)cc1)C1CCS(=O)(=O)C1 (stereo unspecified),1.35,–
Cc1oc(-c2ccccc2Cl)[n+]([O-])c1C,–,22.4 µM (active)
COc1ccc(N=C2SC(C(=O)Nc3ccc(F)cc3)CC(=O)N2C)cc1 (stereo unspecified),2.05,–
Cc1cccc(N(C(=O)Cc2cccs2)C(C(=O)NCc2ccco2)c2ccncc2)c1 (stereo unspecified),1.4,–
Cc1nnc(SCc2cccc(Cl)c2)n(N)c1=O,4.04,–
CCOC(=O)c1ccc(NC(=O)Cn2nnc(-c3ccc(C)cc3)n2)cc1,0.713,–
O=C(NNC(=O)C1CCN(c2ncccn2)CC1)c1ccccc1,5.47,–
O=C(CCC(=O)Nc1ccccc1)N/N=C/c1ccccc1F,3.78,–
Cc1c(Cl)cccc1NC(=S)NCc1ccc2c(c1)OCO2,-14.2,–
Cn1c(CO)cnc1SCc1ccccc1,16.3,–
Cc1ccccc1NS(=O)(=O)CCCCC(Cl)(Cl)Cl,-3.72,–
